The text below walks through data of ChEMBL document CHEMBL1201862, “PubChem BioAssay data set” (2004).

Out of some 58,000 sequences screened, about 4,600 (7.9%) were called active. Cut-off read from the data, not from the text of the source: active = GI50 up to about 1.1 µM and inactive = higher. Only a selection was taken, and actives are over-represented in it overall. Results with a measured potency or affinity are listed apart.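 Protocol summary: plate cells (96-well), add compound at 5 concentrations, incubate 48 h, interpolate endpoints linearly. The concentration for 50% growth inhibition is given as GI50.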

The test system of this test is SW-620. In words: NCI tumour cell line growth inhibition, 48 h.
Substance “[Bis(aminomethyl)dimethylsilane]tetrachloroplatinum(IV), CHEMBL2146190” came in with a GI50 of 1890 nM.
As for “cis-Bis[[(trimethylsilyl)methyl]amino]tetrachloroplatinum(IV), CHEMBL2146191”, the GI50 came out at 2400 nM.
In turn, “[Bis(aminomethyl)diethylsilane]tetrachloroplatinum(IV), CHEMBL2146203” displayed a GI50 of 483 nM.
Regarding “[Bis(aminomethyl)pentamethylenesilane]dichloropaltinum(II), CHEMBL2146202”, the GI50 amounted to 6700 nM.
On to “[Bis(aminomethyl)ethylmethylsilane]tetrachloroplatinum(IV), CHEMBL2146192”, for which the GI50 is 1020 nM.
With “[Bis(aminomethyl)pentamethylenesilane]tetrachloropaltinum(IV), CHEMBL2146204” the figure was 1060 nM; with “[Bis(aminomethyl)dimethylsilane]dichloroplatinum (II), CHEMBL2146201”, 4860 nM.
With “[Bis(aminomethyl)tetramethylenesilane]tetrachloropaltinum(IV), CHEMBL2146189” the figure was 1490 nM; with CISPLATIN, CHEMBL11359, 3870 nM.
With “mu-(1,7-nanodiamine-N,N')bis-(cis-aminedichloroplatimum (II)), CHEMBL2146215” the figure was 32100 nM; with “[Bis(aminomethyl)tetramethylenesilane]dichloropaltinum(II), CHEMBL2146205”, 5160 nM.
